The results in this text go back to PubChem BioAssay AID1159524 (National Center for Advancing Translational Sciences (NCATS), 2015).

Screen size: about 410,000 compounds; about 5,100 (1.2%) were called active. A call without a number means that no potency is given here. Roughly 8% stayed inconclusive and do not appear here. Calls come from the whole dose curve; tested in HEK293T cells. This excerpt belongs to a sample that is enriched for actives.
Potency is the fitted concentration of half-maximal effect.

The experiment can be described thus: High Throughput Screening for Foot and Mouth Disease Virus Antivirals. Note: read-out not given here; nearly all actives have a fitted effect of over 45% in size. The following applies: FMDV antiviral cell-based qHTS; series mostly up to 57.9 µM. A general note: In qHTS, concentration-response curves come from the screen itself.
Take `c1ccc(-c2cnc(CN3CCN(c4ccccc4)CC3)o2)cc1`: the Potency entry was “inactive”.
In the case of `COc1ccc2c(c1OC)C(=O)OC2Nc1nc(-c2ccccc2)cs1` (stereo not given), the Potency is 15.8 µM (active).
Turning to `Cn1cnc([N+](=O)[O-])c1Sc1n[nH]c(N)n1`, the Potency entry is “inactive”.
Then `CS(=O)(=O)N1CCC2(CCN(c3ccncc3)CC2)CC1`, with “inactive”; and `CCOc1ccc(C(=O)Nc2ccc3nc4c(c(Nc5ccccc5OC)c3c2)CCCC4)cc1`, with “inactive”; and `O=C(O)C1CCCN1S(=O)(=O)c1ccc(Br)cc1` (stereo not given), with “inactive”.
In the case of `CCNc1ncc2nc(CCc3ccccc3)c(=O)n(-c3ccc(OC)cc3)c2n1`, the Potency result is “inactive”.
As for `Cc1ccc2cccc(NC(=O)c3ccc(OC(C)C)cc3)c2n1`, the Potency entry is “inactive”.
Turning to `CN(C)S(=O)(=O)c1ccc(NC(=O)COC(=O)c2n[nH]c3ccccc23)cc1`, the Potency is 22.4 µM (active).
As to `Cc1ccc(CN2CCCn3nc(C(=O)NCc4ccccc4Cl)cc3C2=O)cc1`, the Potency entry was “inactive”.
As for `O=c1c(-c2ccc(F)cc2)nc2cnc(N3CCNCC3)nc2n1Cc1cccs1`, the entry is “inactive”; as for `O=C(Nc1ccc(CSc2ccccc2)cc1)c1ccc(CN2CCOCC2)cc1`, 5.01 µM (active); as for `CC(C)c1csc(CN2CCC(CO)(Cc3ccccc3)CC2)n1`, “inactive”.
Regarding `COC1=C[C@]23CCCN2CCc2cc4c(cc2[C@@H]3[C@@H]1O)OCO4`, the Potency result was “inactive”.
As for `CCOC(=O)C1CCN(C(=O)Nc2cccc(OC)c2)CC1`, the entry is “inactive”.
With `CC1CCC(N2CC(=O)N(CCC3=CCCCC3)C(c3ccc(F)cc3)C2=O)CC1` (stereo not given), the Potency entry was “inactive”.
For `CC(=O)Nc1ccc(C(=O)NNC(=O)CCCCC(=O)NNC(=O)c2ccc(NC(C)=O)cc2)cc1`, the Potency entry was “inactive”.
In the case of `O=C(O)CCn1c(O)c(C=C2N=c3ccccc3=N2)sc1=S`, the Potency was 10 µM (active).
As for `COc1ccccc1CCn1c(=O)c(-c2cn(C)c3ccccc23)nc2cncnc21`, the entry is “inactive”; as for `Cc1ccc(C)c(OCCC(=O)Nc2cccc(S(=O)(=O)N3CCCC3)c2)c1`, “inactive”; as for `CCn1cc(C(=O)NCc2ccccc2)c(=O)c2cc(S(=O)(=O)N3CCCCC3)ccc21`, “inactive”.
As for `Clc1cc(NC2CCCCC2)ncn1`, the entry is “inactive”.
On to `c1ccc(CNc2ncncc2-c2cccnc2)cc1`, for which the Potency entry was “inactive”.
As for `CCc1cccc(C)c1Nc1c(-c2ccc(N(C)C)cc2)nc2ncccn12`, the entry is “inactive”.
Then `COc1ccc(OCCCn2c(C3CC(=O)N(c4ccc(F)cc4)C3)nc3ccccc32)cc1` (stereo not given), with “inactive”; and `Cc1cc(C(=O)NCC2Cc3cccc(-c4cncnc4)c3O2)c(C)o1` (stereo not given), with “inactive”; and `CS(=O)(=O)Nc1cccc(-c2cncnc2Nc2ccccc2)c1`, with “inactive”.
In the case of `COc1ccccc1C(=O)N[C@@H]1c2ccccc2C2(CCN(C(=O)c3csnn3)CC2)[C@H]1OC`, the Potency result was “inactive”.
`O=c1c(O)c(-c2ccc(O)cc2)oc2ccccc12`: the Potency entry was “inactive”.
As for `CN(c1ccc2nc3ccccc3c(=O)n2n1)C1CCCCC1`, the figure is 20 µM (active); as for `Cc1ccc(S(=O)(=O)n2nc(-c3ccc(Cl)cc3)nc2NCc2ccccc2)cc1`, “inactive”; as for `Cc1cc(-c2n[nH]c(=S)n2/N=C/C(Br)=C/c2ccccc2)n[nH]1`, 35.5 µM (active).
For `CCC(C)(C)NC(=O)CN(C(=O)C(=O)Nc1ccc2c(c1)OCCO2)C(C)(C)CC`, the Potency result was “inactive”.
As for `Cn1c(=O)c(CCc2ccccc2)nc2cnc(Nc3ccccc3)nc21`, the entry is “inactive”; as for `CC(C)c1nccn1S(=O)(=O)c1cc([N+](=O)[O-])ccc1Cl`, “inactive”.
For `CCOC(=O)c1c(C)[nH]c2c1-c1ccccc1C(=O)C2=O`, the Potency is 7.08 µM (active).
Then `Cc1ccc(C)c(OCC(=O)Nc2sc3c(c2C#N)CCCC3)c1C`, with “inactive”.
Then `Cc1csc(-c2coc3cc(O[C@@H]4O[C@H](CO)[C@@H](O)[C@@H](O)[C@H]4O)ccc3c2=O)n1`, with “inactive”; and `Cc1cccc(CNc2cc(-c3ccccc3Cl)ncn2)c1`, with “inactive”.
Then `O=C(c1ccc2c(c1)N(Cc1ccccc1)C(=O)c1ccccc1S2(=O)=O)N1CCCC1`, with “inactive”; and `Cc1c(C(=O)N2CCCC2)oc2c1-c1nn(CC(=O)NCc3ccc(OC(C)C)cc3)cc1CC2`, with 28.2 µM (active).
For the compound `CN(C)c1ccc(-c2nc(NCCN3CCOCC3)c3ccccc3n2)cc1`, the Potency result is “inactive”.
As for `Cc1ccc(-n2c(SCC(=O)c3ccccc3)nc3c([nH]c4ccccc43)c2=O)cc1`, the Potency result is “inactive”.
As for `Nc1ccc2c(c1)C(=Cc1cccnc1)c1ccccc1-2`, the entry is “inactive”; as for `CC(=O)Nc1cccc(NC(=O)CSc2cn(CC(=O)N3CCCC3)c3ccccc23)c1`, “inactive”.
As for `Cc1ccc(C)c(N2CCN(C(=O)CCCCCn3c(=S)[nH]c4ccc(N5CCOCC5)cc4c3=O)CC2)c1`, the figure is 3.16 µM (active); as for `CCN1CCc2nc3sc(C(=O)Nc4ccccc4OC(F)(F)F)c(N)c3cc2C1`, “inactive”; as for `Cc1nc2cnc(Oc3cccc(Cl)c3)nc2n(C2CC2)c1=O`, “inactive”.
As for `O=C(c1csnn1)N1CCC[C@@]2(CCN(Cc3nccs3)C2)C1`, the Potency entry is “inactive”.
In the case of `CN(C(=O)CN1CCN(c2cc(-c3ccc(OCc4ccccc4)cc3)ncn2)CC1)c1ccccc1`, the Potency was 25.1 µM (active).
Then `CCCCNS(=O)(=O)CCNCc1ccccc1OC`, with “inactive”; and `COc1ccc(-c2nn3c(=O)cc(CN4CCN(C(=O)c5ccc(OC)c(OC)c5)CC4)nc3s2)cc1`, with “inactive”; and `Cc1ccc(NC(=O)N2CCC(C(=O)NCc3ccc(F)cc3)CC2)cc1`, with 7.08 µM (active).
`CC1CCCCC1NC(=O)c1cc(=O)[nH]c2ccccc12` (stereo not given): the Potency entry was “inactive”.
As for `Cc1cccc(C(=O)OC(C)C(=O)NC2CCCc3ccccc32)c1O` (stereo not given), the entry is “inactive”.
As for `CCn1c2ccccc2c2cc(CN3CCN(Cc4cccc(Cl)c4)CC3)ccc21`, the Potency result was “inactive”.
Turning to `CCCCCCCCCCCCn1ccc(=N)cc1`, the Potency is 17.8 µM (active).
As for `COc1ccccc1CNc1ccnc(-c2c(C)noc2C)n1`, the entry is “inactive”; as for `CCCC(=O)Nc1ccc(C(=O)NCCCn2ccnc2)cc1`, “inactive”; as for `O=c1c(CN2CCOc3ccc(CN4CCC(Oc5cccnc5)CC4)cc3C2)coc2ccccc12`, “inactive”.
As to `Cc1ccnc(NS(=O)(=O)c2ccc(NC(=O)c3ccc(S(=O)(=O)N(C)C)cc3)cc2)n1`, the Potency entry is “inactive”.
As for `C=C1C([C@@]2(C)C(OC(C)=O)CC(=O)O[C@@](C)(COC(C)=O)C2CC(=O)OC)C(OC=O)C(OC(=O)C(O)C(C)CC)[C@]2(C)C(c3ccoc3)CC(=O)C12O` (stereo not given in full), the entry is “inactive”; as for `CCOC(=O)CN(C(=O)COc1nc(C)cc(C)c1C#N)c1ccc(Cl)cc1`, “inactive”.
As for `COc1ccccc1N1CCN(c2ncnc3onc(-c4cccc(Cl)c4)c23)CC1`, the Potency result is “inactive”.
Then `COc1cccc2oc(CCc3ccccc3)cc(=O)c12`, with “inactive”; and `O=C(/C=C/c1cnc2ccccc2n1)NC1CCCCCC1`, with “inactive”; and `COc1ccccc1-c1ccnc(-n2ncc(C(=O)NCCCN3CCOCC3)c2C)n1`, with “inactive”.
Then `CCOc1ccc(NC(=O)C2CCCN(C(=O)Nc3ccccc3)C2)cc1` (stereo not given), with “inactive”; and `CCOC(=O)c1ccc(NC(=O)CC2C(=O)N(c3cccc(OC)c3)C(=O)N2C2CCCCC2)cc1` (stereo not given), with “inactive”.
As for `CC(=O)Nc1ccc(S(=O)(=O)N2CCN(c3ccccc3)CC2)cc1`, the entry is “inactive”; as for `CCc1ccc(-c2nn(-c3ccccc3)cc2CSC(=N)N)cc1`, 39.8 µM (active); as for `COc1ccccc1CNc1ncncc1-c1cccc(NS(C)(=O)=O)c1`, “inactive”.
Turning to `O=c1c(CCc2ccccc2)nc2cnc(N3CCNCC3)nc2n1Cc1cccs1`, the Potency entry is “inactive”.
Then `Cc1cccc(C2CC(=O)Oc3c2c(=O)n(C)c2ccccc32)c1` (stereo not given), with “inactive”; and `COc1cc(CC(=O)Nc2nc(-c3ccc(F)c(F)c3)cs2)cc(OC)c1OC`, with 20 µM (active); and `Cc1ccc(CNC(=O)Cn2c(=O)ccc3cc(S(=O)(=O)N4CCCC4)ccc32)cc1`, with “inactive”.
As for `COc1ccc(NC(=O)CCN2CCN(CCO)CC2)cc1`, the entry is “inactive”.
Then `CCOC(=O)c1c(C)[nH]c(C)c1S(=O)(=O)N(C)CC(=O)N1CCN(c2ccccc2)CC1`, with “inactive”; and `Cc1ccc(C(=O)NC2CCN(C(=O)Nc3ccc(F)cc3)CC2)cc1`, with “inactive”.
Take `CNc1cc(-c2c(C)noc2C)ncn1`: the Potency entry was “inactive”.
For the compound `O=C(/C=C/Sc1ncn[nH]1)c1ccc(Cl)cc1`, the Potency is 28.2 µM (active).
As for `CC(O)[C@@H](N)C(=O)O` (stereo not given in full), the Potency entry is “inactive”.
In the case of `O=C(c1cccc(F)c1)N1CCC2(CC1)CCN(c1ccccc1)CC2`, the Potency entry was “inactive”.
With `CC(=O)c1ccc(NC(=O)CSc2nc(-c3ccccc3F)nc3c2c(=O)n(C)c(=O)n3C)cc1`, the Potency result was “inactive”.
Then `O=C(Nc1cccc(F)c1)N1CCC2(CC1)CCN(S(=O)(=O)c1ccccc1)CC2`, with “inactive”; and `Cc1ccc(NC(=O)c2nc(S(=O)(=O)Cc3cccc(C)c3)ncc2Cl)cc1`, with 25.1 µM (active).
On to `COCCNC(=O)c1ccc2c(c1)N=C(C)c1cc(C)ccc1S2`, for which the Potency result was “inactive”.
Then `Cc1ccc(S(=O)(=O)NCCC(=O)Nc2cccc(S(N)(=O)=O)c2)cc1C`, with “inactive”; and `Cc1cc(C=O)c(C)n1-c1ccc(NC2CCCCC2)c([N+](=O)[O-])c1`, with 31.6 µM (active).
Then `CC(C)OCCCNc1ncnc2c1[nH]c1ccc(F)cc12`, with 39.8 µM (active); and `CCOC(=O)c1c(NC(=O)COc2cc(C)ccc2C(C)C)sc(C)c1C`, with “inactive”; and `O=C(NCCCN1CCN(c2cccc(Cl)c2)CC1)c1nnc(Cc2ccc(F)cc2Cl)o1`, with “inactive”.
On to `CCC(CC)C(=O)N1CCc2cc(OC)c(OC)cc2C1COc1ccc(F)cc1` (stereo not given), for which the Potency result was “inactive”.
As for `COc1ccccc1C1CN(Cc2ccccc2O)Cc2ccccc2O1` (stereo not given), the entry is “inactive”; as for `CCn1c(=O)c2ccccc2n(CC(=O)N2CCCc3ccccc32)c1=O`, “inactive”.
Consider `COc1ccc(-c2nc3cnc(Oc4ccccc4)nc3n(Cc3cccs3)c2=O)cc1`, for which the Potency result is “inactive”.
Turning to `Cn1cccc1C(=O)N1CCC[C@@]2(CCN(Cc3nccs3)C2)C1`, the Potency result was “inactive”.
As for `CC1(C)CCSC(/C=C/c2ccccc2)=N1`, the figure is 14.1 µM (active).
Then `COc1ccc(CCNC(=O)c2ccc(CS(=O)(=O)c3ccc(Br)cc3)o2)cc1OC`, with 31.6 µM (active); and `Cc1cccnc1C(NC(=O)C1CCN(Cc2ccc(Cl)c(Cl)c2)CC1)c1ccc(Cl)cc1` (stereo not given), with “inactive”.
